D1 agonist = Allosteric Agonists of the Human D1 Dopamine Receptor: qHTS; D(1A) dopamine receptor (Homo sapiens), P21728; HEK293 T-REx D1 cells, calcium flux, agonist mode; hit rate 1% among 360,000; activation, % at 2 µM; in the data active means activation above about 30%
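Inducible HEK293 T-REx D1 cells, force-coupled to calcium signalling, were plated at 4000 cells/well with tetracycline and held overnight at 30 C. After no-wash calcium dye loading, compound-evoked calcium rise over 180 s flagged agonists.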
D1 potentiator = Potentiators of Human D1 Dopamine Receptor: qHTS. AID 504651, 2011. HEK293 TREx D1 cells, calcium flux, dopamine EC20 potentiation. potentiation, % at 10 µM. D(1A) dopamine receptor (Homo sapiens), P21728. hit rate 0.036% among 360,000; in the data active means potentiation above about 30%
GALK inh = qHTS Assay for Inhibitors of Human Galactokinase (GALK); AID 1868, 2009; Potency, µM (top dose mostly 57.5 µM), actives largely listed as inhibitors; Purified GALK, Kinase-Glo residual ATP luminescence; hit rate 0.007% among 270,000
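Luminescence from leftover ATP (Ultra-Glo luciferase/luciferin) served as read-out after a 1 h room-temperature reaction of 5 nM GALK with 35 uM ATP and 100 uM galactose.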
Eya2 phos inh = qHTS Assay for Inhibitors of the Phosphatase Activity of Eya2; Protein phosphatase EYA2 (Homo sapiens), O00167; recombinant Eya2, OMFP fluorescence dephosphorylation (OMFP is methylfluorescein phosphate); Potency, µM (series often up to 76.9 µM), hits mostly inhibitors; hit rate 0.006% among 330,000
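Eya2 protein (added as 0.2 uM solution) was preincubated with compound for 10 min at ambient temperature in 50 mM HEPES pH 7.5, 50 mM NaCl, 5 uM MgCl2, 0.05% BSA, 1 mM DTT. OMFP (added at 50 uM) then reacted 10 min; fluorescence read at 485/525 nm.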
D1 antagonist = Antagonist of Human D 1 Dopamine Receptor: qHTS. HEK293 TREx D1 cells, calcium flux, dopamine EC80; active compounds read low. activity change, negative = inhibition, % at 10 µM. hit rate 3.2% among 360,000; in the data active means activity change below about -30%
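Inducible Hek293 Trex D1 cells (tetracycline, overnight, 30 C). Calcium dye 30–90 min RT. Antagonist mode: EC80 dopamine added after 180 s compound read.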
USP2a block = qHTS Assay for Inhibitors of Ubiquitin-specific Protease USP2a Using CHOP2 as the Reporter | Potency, µM (titrated, usually from 38.3 µM), hits mostly inhibitors | hit rate 0.01% among 330,000 | Ubiquitin carboxyl-terminal hydrolase 2 (Homo sapiens), O75604 | AID 463254, 2010 | USP2 core, Ub-CHOP2 coupled fluorogenic reporter, 485/531
Target sequence (O75604 whole entry, looked up): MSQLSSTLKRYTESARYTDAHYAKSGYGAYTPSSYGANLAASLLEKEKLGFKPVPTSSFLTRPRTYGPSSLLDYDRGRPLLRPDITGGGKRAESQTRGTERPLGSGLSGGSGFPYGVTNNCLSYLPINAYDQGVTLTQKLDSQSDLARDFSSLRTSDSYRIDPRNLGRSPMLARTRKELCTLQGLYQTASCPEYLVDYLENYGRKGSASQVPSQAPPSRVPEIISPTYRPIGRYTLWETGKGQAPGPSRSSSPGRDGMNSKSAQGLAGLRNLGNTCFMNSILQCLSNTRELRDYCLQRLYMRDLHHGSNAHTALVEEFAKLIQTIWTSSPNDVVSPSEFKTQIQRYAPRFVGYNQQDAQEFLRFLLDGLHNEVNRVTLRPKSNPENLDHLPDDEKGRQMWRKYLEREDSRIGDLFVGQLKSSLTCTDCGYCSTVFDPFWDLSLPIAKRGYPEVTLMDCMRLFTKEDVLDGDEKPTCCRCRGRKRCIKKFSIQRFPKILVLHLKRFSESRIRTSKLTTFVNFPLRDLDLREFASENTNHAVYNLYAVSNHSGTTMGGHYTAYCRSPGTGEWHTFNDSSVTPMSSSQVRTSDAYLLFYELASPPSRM
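Deubiquitinase activity read as fluorescence (485/531 nm) after Ub-CHOP2 cleavage activates the enterokinase reporter on its substrate; USP2 core 10nM, Ub-CHOP2 and substrate 25nM each, 30min compound preincubation then 60min RT; data normalized to NEM, curves fitted.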
Of the large screens only hits and unclear results are named; the others gave an inactive call; ! = a repeat was not active. Rows were chosen to be rich in hits. Some 3.9% of all compounds tested hit in one or more screens of this group. Unless noted, the call rests on the fitted dose curve; in most records, active means well fitted inhibition curve with a large enough effect; inconclusive means small, poorly fitted or top-dose-only effect, or effect the other way; inactive means flat fitted curve, though single readings scatter.

COc1ccc(/C(C)=N/Nc2cccc(C(=O)O)c2)cc1OC	none
O=[N+]([O-])c1ccc(COc2ccccc2/C=N/O)cc1	D1 antagonist -49
CC(NC(=O)CN1C(=O)COc2ccc(Cl)cc21)c1ccccc1 (configuration not stated)	none (no result: GALK inh, Eya2 phos inh, USP2a block)
CCOc1cc(NC(=S)Nc2ccc(Cl)cc2)c(OCC)cc1NC(C)=O	D1 antagonist -40.0
O=C(COc1ccc2ccccc2c1)Nc1ccc(Cc2ccncc2)cc1	D1 antagonist -34
O=C(c1cc(-c2ccc(Cl)cc2)on1)N(Cc1ccc(F)cc1)Cc1ccco1	D1 agonist 30, D1 antagonist -39 (no result: GALK inh, Eya2 phos inh, USP2a block)
Cc1ccc2cccc(N=Cc3c(C)[nH]n(-c4ccccc4)c3=O)c2n1	none
C/C(=N\Nc1ncc(Cl)cc1Cl)c1ccccn1	D1 antagonist -40
Cc1ccc2cc(C#N)c(N3CCCN(C(=O)C4CCCO4)CC3)nc2c1 (configuration not stated)	D1 antagonist -44
CC(=O)N1CCc2c(sc(NC(=O)CSc3ccccc3)c2-c2nc3ccccc3s2)C1	none (no result: GALK inh, Eya2 phos inh, USP2a block)
COc1ccc(-c2noc(C3CCCN(C(=O)c4ccccc4)C3)n2)cc1 (configuration not stated)	D1 antagonist -39.1
COC(=O)c1c(SC)nc2ccccc2c1OCc1ccc(Cl)cc1	none (no result: GALK inh, Eya2 phos inh, USP2a block)
O=C(Nc1nc2n(n1)C(c1ccc(Cl)cc1)C=C(c1ccccc1)N2)c1ccco1 (configuration not stated)	none (no result: GALK inh, Eya2 phos inh, USP2a block)
CC(=O)c1cccc(N(CC(=O)NC2CCCC2)C(=O)c2csnn2)c1	D1 antagonist -38.8 (no result: D1 potentiator)
Cc1c(Cl)cccc1Nc1sc(C(=O)c2ccccc2)c(N)c1S(=O)(=O)c1ccccc1	none (no result: GALK inh, Eya2 phos inh, USP2a block)
Cn1nc(C(=O)NCc2ccccc2)c2c1-c1ccccc1SC2	none (no result: GALK inh, Eya2 phos inh, USP2a block)
O=C1Nc2ccccc2C(O)(C(=O)NCc2ccc3c(c2)OCO3)N1c1ccc(Cl)c(Cl)c1 (configuration not stated)	D1 agonist 31 (no result: GALK inh)
CC(=O)N1CCCC1c1nc2ccccc2n1Cc1ccccc1C (configuration not stated)	none (no result: GALK inh, Eya2 phos inh, USP2a block)
Cc1cccc(NC(=O)CSc2nc3[nH]c(=O)cc(O)c3s2)c1	D1 antagonist -32 (no result: GALK inh)
CC(C)Oc1ccc(/C=C/C(=O)NCC2COc3ccccc3O2)cc1 (configuration not stated)	D1 antagonist -91
Fc1ccc(NC(=S)N2CCN(c3cccc(C(F)(F)F)c3)CC2)cc1	D1 antagonist -38 (no result: GALK inh)
O=C(CCOc1ccccc1)N(Cc1cccnc1)c1nc2ccc(F)cc2s1	none (no result: GALK inh, Eya2 phos inh, D1 antagonist, USP2a block)
COc1ccc(OCCCn2cc(/C=C3/C(=N)N4C=C(C)SC4=NC3=O)c3ccccc32)cc1	none
NS(=O)(=O)c1ccc(NCc2c(F)cccc2Cl)cc1	D1 antagonist -35
COc1ccc(CNC(=O)Cc2c(C)c3cc4c(C)coc4cc3oc2=O)cc1	none (no result: GALK inh, Eya2 phos inh, USP2a block)
C/C(=N\NC(=O)CNc1cccc(C(F)(F)F)c1)c1cccs1	none
COc1ccc(-c2noc(N3CCC(C(=O)N(C)c4ccccc4)CC3)n2)cc1	Eya2 phos inh inconclusive (no result: GALK inh)
O=C1CCCc2cc(S(=O)(=O)NCC3CCC(C(=O)NCc4ccc(F)cc4)CC3)ccc2N1 (configuration not stated)	none (no result: GALK inh, Eya2 phos inh, USP2a block)
Cc1ccc(NC(=O)c2oc3c(c2C)-c2[nH]ncc2CC3)c(Cl)c1	D1 antagonist -43.4 (no result: GALK inh, Eya2 phos inh, USP2a block)
CS(=O)(=O)N1Cc2ccccc2CC1C(=O)O (configuration not stated)	D1 antagonist -43
N#CCC(=O)N1CC2(CC(c3cccc(NC(=O)COc4ccc(Cl)cc4)c3)=NO2)C[C@@H]1C(N)=O (some centres not stated)	Eya2 phos inh inconclusive, D1 antagonist -41
CCOC(=O)CSc1nc2ccc(NC(=O)c3ccc(Cl)cc3)cc2s1	none (no result: GALK inh, Eya2 phos inh, USP2a block)
Cc1ccccc1NC(=O)CSc1ccc(-c2ccco2)nn1	D1 antagonist -71
COc1ccc2c(c1)CCc1c(C(=O)Nc3c(C)nn(Cc4ccccc4)c3C)noc1-2	D1 antagonist -32!
CC(C)COc1ccc(C(=O)NCC2OCCc3ccccc32)cc1 (configuration not stated)	D1 antagonist -31 (no result: GALK inh, Eya2 phos inh, USP2a block)
Cc1c(CC(Cl)(Cl)Cl)c2c(n1O)CC(C)(C)CC2=O	D1 antagonist -46 (no result: GALK inh)
O=C(CNC(=O)Cc1cccc2ccccc12)NCc1ccccc1F	none
Cc1cccc(NC(=O)c2oc3c(c2C)-c2[nH]ncc2CC3)c1C	none (no result: GALK inh, Eya2 phos inh, USP2a block)
COc1ccc(C23CC4CC(CC(C4)C2)C3)cc1C(=O)NCCN(C)C	D1 agonist 39
CC(C)COc1ccc(C(=O)Nc2scc(-c3ccc(Br)cc3)c2C(=O)OC(C)C)cc1	none (no result: GALK inh, Eya2 phos inh, USP2a block)
CS(=O)(=O)NC1CCN(Cc2ccccc2)CC1	none
CN(C)c1ccc(/C=C/c2cc[n+](C)cc2)cc1	none
O=C(c1cnn(-c2ccccc2)c1)c1ccc2ccccc2c1O	D1 antagonist -32
CCOC(=O)c1cn[nH]c1NC(=S)Nc1ccc(OC)cc1	D1 antagonist -39
CCc1cccc(C)c1NC(=O)C(CC)n1nc(C)c2c(C)n(-c3ccccc3)nc2c1=O (configuration not stated)	none (no result: GALK inh, Eya2 phos inh, USP2a block)
O=C(O)c1ccccc1-c1ccc(/C=c2\sc3nc4cc(Br)cnc4n3c2=O)o1	none
O=C(NC1CCN(Cc2ccccc2)C1)c1cc(S(=O)(=O)N2CCOCC2)ccc1Cl (configuration not stated)	D1 antagonist -30 (no result: GALK inh)
CCCOc1ccc(NC(=O)c2c(-c3ccccc3)noc2C)cc1	none
COc1ccc(-c2c(-c3ccccc3)c(C(=O)C(=O)NCCCN(C)C)n3ccc4cc(OC)c(OC)cc4c23)cc1OC	D1 antagonist -47
O=C1CN(C(=O)Cc2ccccc2)C(c2ccc(F)cc2)c2cc(Br)ccc2N1 (configuration not stated)	D1 antagonist -48 (no result: GALK inh, Eya2 phos inh, USP2a block)
CCC(=O)Nc1ccccc1-c1nc2ccccc2n(C(CC)C(=O)Nc2cccc(Cl)c2)c1=O (configuration not stated)	none (no result: GALK inh, Eya2 phos inh, USP2a block)
CSc1ccc(CCNC(=O)Cn2ncc3c(=O)oc4ccccc4c32)cc1	none (no result: GALK inh, Eya2 phos inh, USP2a block)
Cc1cc(OCC(=O)Nc2cccc(S(=O)(=O)NC3=NCCCCC3)c2)ccc1Cl	D1 antagonist -31
O=C1S/C(=C/c2ccc(N3CCOCC3)o2)C(=O)N1Cc1c(F)cccc1Cl	D1 agonist 129 (no result: D1 antagonist)
COc1ccc(F)cc1C(=O)C1CCCN(Cc2cn(C)c3ccccc23)C1 (configuration not stated)	none
O=C(CSc1nc(-c2ccc(F)cc2)cc(C(F)(F)F)n1)NCc1cccs1	none (no result: GALK inh)
CCn1c(=O)cc(OCC(=O)NCc2ccccc2OC)c2ccccc21	none (no result: GALK inh, Eya2 phos inh, USP2a block)

Screens from PubChem BioAssay.
